Source: PubChem
This excerpt belongs to a sample that is enriched for hits.
KDM5B inh: Primary screen for KDM5B Histone Demethylases FDH-coupled qHTS | KDM5B demethylase, FDH-coupled NADH fluorescence (FDH is formaldehyde dehydrogenase) | Potency, µM (top dose mostly 57.7 µM), actives largely listed as inhibitors | hit rate 2.6% among 220,000 | AID 1347165, 2019; active = well fitted inhibition curve with a large enough effect; note: nearly all actives have a fitted effect of over 70% in size
Target sequence (Q9UGL1 whole entry, looked up): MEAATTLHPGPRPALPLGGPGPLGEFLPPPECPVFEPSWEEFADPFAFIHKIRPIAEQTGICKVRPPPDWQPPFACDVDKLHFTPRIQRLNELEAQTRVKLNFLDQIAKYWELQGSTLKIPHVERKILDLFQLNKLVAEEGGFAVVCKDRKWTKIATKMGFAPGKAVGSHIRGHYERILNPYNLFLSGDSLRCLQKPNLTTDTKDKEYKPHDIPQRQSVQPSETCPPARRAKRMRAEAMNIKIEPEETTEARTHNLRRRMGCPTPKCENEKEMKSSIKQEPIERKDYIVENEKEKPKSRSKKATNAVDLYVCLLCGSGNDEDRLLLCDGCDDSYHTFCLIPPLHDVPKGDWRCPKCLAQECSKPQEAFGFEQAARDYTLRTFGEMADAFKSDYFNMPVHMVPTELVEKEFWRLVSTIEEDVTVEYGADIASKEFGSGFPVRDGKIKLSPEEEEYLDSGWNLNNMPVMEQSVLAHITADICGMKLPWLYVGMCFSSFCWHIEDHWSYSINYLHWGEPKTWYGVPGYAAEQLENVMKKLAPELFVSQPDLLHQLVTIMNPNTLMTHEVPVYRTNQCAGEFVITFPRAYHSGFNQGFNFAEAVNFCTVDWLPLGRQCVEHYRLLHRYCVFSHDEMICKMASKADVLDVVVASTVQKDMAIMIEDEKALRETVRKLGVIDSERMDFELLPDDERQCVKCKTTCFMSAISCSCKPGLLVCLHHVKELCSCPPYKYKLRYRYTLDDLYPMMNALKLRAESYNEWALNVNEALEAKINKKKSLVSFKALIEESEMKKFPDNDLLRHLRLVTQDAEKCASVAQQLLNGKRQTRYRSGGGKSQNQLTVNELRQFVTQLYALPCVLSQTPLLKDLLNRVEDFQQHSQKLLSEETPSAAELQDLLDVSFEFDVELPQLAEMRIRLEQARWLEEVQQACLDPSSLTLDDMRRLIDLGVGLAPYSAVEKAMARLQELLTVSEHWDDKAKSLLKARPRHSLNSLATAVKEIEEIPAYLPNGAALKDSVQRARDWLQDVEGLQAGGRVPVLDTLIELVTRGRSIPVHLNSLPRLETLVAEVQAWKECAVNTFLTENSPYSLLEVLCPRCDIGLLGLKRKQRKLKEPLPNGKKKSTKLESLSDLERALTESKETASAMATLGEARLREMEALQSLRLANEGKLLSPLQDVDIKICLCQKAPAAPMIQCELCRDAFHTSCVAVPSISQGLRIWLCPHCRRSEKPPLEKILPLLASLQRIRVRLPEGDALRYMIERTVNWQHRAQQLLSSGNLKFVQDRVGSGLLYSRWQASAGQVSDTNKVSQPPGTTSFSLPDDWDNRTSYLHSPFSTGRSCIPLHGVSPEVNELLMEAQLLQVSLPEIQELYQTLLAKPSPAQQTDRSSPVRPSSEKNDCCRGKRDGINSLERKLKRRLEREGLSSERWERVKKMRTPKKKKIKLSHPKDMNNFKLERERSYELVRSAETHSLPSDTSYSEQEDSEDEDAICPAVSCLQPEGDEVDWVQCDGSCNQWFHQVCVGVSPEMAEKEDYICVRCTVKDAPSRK
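qHTS format, multiple compound concentrations. Buffer 50 mM HEPES pH 7.5/0.01% Tween-20; 200 nM KDM5BΔAP final; 10 min compound preincubation; substrate-mix levels 12.5 µM peptide, 25 µM α-KG, 0.25 mM NAD⁺; 30 min RT; ΔRFU.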
Of the large screens only hits and unclear results are named; the others gave an inactive call.

Cc1c(-c2ccc(F)cc2)[nH]c2ccc(CNC(=O)c3n[nH]c4c3CCCC4)cc12	KDM5B inh 10µM
CC(=O)Nc1ccc(S(=O)(=O)N[C@H]2CO[C@H]3[C@@H]2OC[C@@H]3Nc2nccc(-c3cccs3)n2)cc1	KDM5B inh 25µM
O=C(CCc1cccs1)N(Cc1cccnc1)C1CC1	none
COc1cccc(CN2CC[C@H](c3nc4ccccc4[nH]3)C2)c1	none
O=C(CCl)N(Cc1ccsc1)C1CC1	none
CCn1c2c(c(=O)n1-c1ccccc1)CCN(C(=O)CCc1cccnc1)C2	none
CNC(=O)c1cccc(-c2cnc(Nc3cccnc3)c3c2CCO3)c1	none
Cc1cc(F)cc(CN2CCc3nc(C(=O)Nc4ccccc4)oc3CC2)c1	KDM5B inh 28µM
CSc1ccc(/C=C2\N=C(c3ccco3)OC2=O)cc1	none
COc1ccc(-c2cc(C(=O)NCCCOC(C)C)c3cc(Br)ccc3n2)cc1	none
Cc1occc1-c1nnc(SCc2cc(-c3cccs3)on2)o1	none
CC(C)Cc1cc(C(=O)N2CCN(CCOc3ccccc3)CC2)on1	none
CCOc1nccnc1NC1CCN(S(=O)(=O)C2CC2)CC1	KDM5B inh 32µM
COc1ccc(-c2noc([C@@H]3CCCN3C(=O)c3cc(OC)c(OC)c(OC)c3)n2)cc1OC	none
c1ccc(-c2ccccc2Nc2cnc3ccc(N4CCOCC4)nn23)cc1	none
O=C(Nc1ccncn1)[C@@H]1C[C@@H](c2cccc(C(F)(F)F)c2)N(CC2CCOCC2)C1	none
COc1cc(CNC(=O)c2cccc3c2CCN3C(=O)C2CC2)cc(OC)c1	none
COc1ccc(S(=O)(=O)N2CCc3ccccc32)cc1C(=O)N1CCN(c2ncccn2)CC1	none
CSC1=N/C(=C\c2cccc(OCc3ccccc3)c2)C(=O)S1	none
CCNCC(O)COCc1ccccc1OC (centres undefined)	none
Cc1cc(C)cc(C(=O)NCC(=O)N2CCCC2c2ccccc2)c1 (centres undefined)	none
Cc1c(Cl)cccc1S(=O)(=O)Nc1ccc(NC(N)=O)cc1	none
COc1cccc(-c2nc3cnccn3c2NCCC(=O)Nc2cccc(Cl)c2)c1	KDM5B inh 28µM
CC(C)NC(=O)C[C@@H]1c2nc(NC(=O)c3ccc(C(C)(C)C)cc3)sc2C[C@@H]2[C@](C)(CO)[C@H](O)CC[C@]21C	KDM5B inh 32µM
COc1ccc(-c2cc(-c3ccc(OC)nc3)cn3cncc23)cc1	none
Cn1c(=O)c2c(ncn2CCC(=O)Nc2c(Cl)cccc2Cl)n(C)c1=O	none
Cc1nc2ncnn2c(C)c1CCC(=O)NCc1cc2n(n1)CCCNC2	none
CCOC(=O)CSc1nnc2n(CC)c(=O)c3c(n12)-c1ccccc1CC31CCCCC1	none
Cc1ccc(C(CNC(=O)c2cc(=O)c3cc(C)c(C)cc3o2)N2CCC(C)CC2)o1 (centres undefined)	none
CC(=O)c1cccc(NC(=O)Cn2ccn3nc(-c4ccccc4)c(CO)c3c2=O)c1	none
COc1ccc(-c2nc3c([nH]2)CC(C)(C)CNC3=O)cc1OC	KDM5B inh 32µM
Cc1[nH]c2ccc(Cl)cc2c1C(=O)CCl	none
O=C(O)CCCC(=O)N[C@H]1CO[C@H]2[C@@H]1OC[C@@H]2Nc1nccc(-c2cccc(F)c2)n1	KDM5B inh 35µM
CCOc1ccccc1NC(=O)C(C)Oc1ccc(-n2cnnn2)cc1 (centres undefined)	none
CCOc1ccc(CNC(=O)CCn2c(=O)c3cccn3c3cccnc32)cc1	none
CC1(C)CC(=O)c2cc(C#N)c(SCc3ccc(Cl)cc3)nc2C1	none
O=C(c1ccc2c(c1)OCO2)N1CCN2C(=O)N(Cc3cccnc3)C[C@H]2C1	none
CC(C)c1noc([C@@H]2Cc3nc[nH]c3CN2Cc2ccc(F)cc2)n1	KDM5B inh 28.2µM
COc1ccc(-c2ccnc(N[C@H]3CO[C@H]4[C@@H]3OC[C@H]4OC(=O)Nc3cccc(C(F)(F)F)c3)n2)cc1	KDM5B inh 22µM
COc1ccc(C)cc1-c1nccc2c(=O)cc(-c3cnn(C)c3)oc12	none
COc1ccc(-c2cc(C(=O)O)c3c(C(C)C)noc3n2)cc1OC	none
O=C(Cc1c[nH]c2ncc(-c3ccccc3)cc12)N1CC[S+](=O)([O-])CC1	KDM5B inh 35µM
CCc1cccc(NC(=O)Cn2c(N(C)Cc3ccccc3)nc(C)cc2=O)c1	KDM5B inh 25µM
S=c1cc[nH]c(=S)[nH]1	none
Cc1ccc2c(CN3CCN(CCc4ccncc4)CC3)cc(=O)oc2c1	none
COc1ccc(C(=O)c2sc(Nc3cccc(Cl)c3)nc2N)cc1	none
S=C(NCCc1ccccc1)NC1CCCC1	none
Cc1cccnc1C(=O)N[C@@H]1CN(Cc2ccccc2)C[C@H]1CO	none
Cc1ccc(S(N)(=O)=O)cc1C(=O)N[C@H](c1cnn(C)c1)C1CC(O)C1 (some centres undefined)	none
CN1CCN(C(=O)c2ccc3nccn3c2)CC1	none
Cc1cc(C)cc(OC(=O)/C=C/c2nc3ccccc3s2)c1	none
CC(C)CNC(=O)C(C)SCc1ccccc1 (centres undefined)	none
O=C(NCc1ccc(F)cc1)C1(CCO)CCN(c2ncccn2)C1 (centres undefined)	KDM5B inh 28.2µM
COc1cccc(C(=O)NC2CCN(c3cnn(CC4CC4)c(=O)c3)CC2)c1OC	none
COc1ccc(Nc2ncc(-c3ccccc3OC)c3c2OCC3)cc1	KDM5B inh 35µM
CC(=O)Nc1cccc(-c2nc(-c3c(C)noc3C)cc3c2cc(-c2ccccc2)n3C)c1	KDM5B inh 35µM
CC(C)C(OC(=O)/C=C/c1cccc(F)c1)C(=O)NC(N)=O (centres undefined)	none
Cc1noc(-c2ccc(OCc3ccc(F)cc3)cc2O)c1-c1ccc(Br)cc1	none
CSc1ccc(C(C)=O)cc1	none
COc1ccc(-c2ccnc3nc(Cc4ccc(F)cc4)nn23)cc1	none
CCCCn1c(N)c(N(Cc2ccco2)C(=O)Cn2c(CC)nc3ccccc32)c(=O)[nH]c1=O	none
COc1ccc2ccccc2c1CNC(=O)CC1C(=O)NCCN1CC(C)(C)C (centres undefined)	none
O=C(NCc1nncn1CCc1ccccc1)C1NCCc2[nH]cnc21 (centres undefined)	none
Cc1ccc(CN2C[C@@H](CO)[C@H](NC(=O)c3cccnc3)C2)cc1	none
COC(=O)C(NC(=O)N1CCc2nc3cc(-c4ccccc4)[nH]n3c(=O)c2C1)C(C)C (centres undefined)	KDM5B inh 25µM
Cc1ccc(Nc2nc(N)c(C(=O)c3cc(C)ccc3C)s2)cc1	none
Fc1ccc(CNC(=S)Nc2ccc(Nc3ccccc3)cc2)cc1	none
CCc1ccc(NC(=O)Cn2c(N(C)Cc3ccccc3)nc(C)cc2=O)cc1	none
CNC(=O)c1ccc(-c2nc(CN3CCN(C(=O)Nc4ccc(OC)cc4OC)CC3)c(C)o2)cc1	none
Cc1c(C(=O)O)cccc1-c1ccc(C=C(C#N)C#N)o1	none
O=C(c1cc(=O)c2ccccc2o1)N1CCN(Cc2ccccc2)CC1	none
Cc1nn(C)cc1B1OC(C)(C)C(C)(C)O1	none
CNC(=O)[C@@H]1CN(S(=O)(=O)c2ccc(F)c(C)c2)C[C@H]1C1CCN(C)CC1	KDM5B inh 22µM
CCOc1ccc(NC(=O)c2cc(=O)c3cc(C)ccc3o2)cc1	none
COc1cccc(-c2nc(CS(=O)(=O)CC(=O)Nc3ccc(F)cc3C)c(C)o2)c1	none
COc1ccc(O)c(C2SCc3cc(C)c(C)cc3CS2)c1	none
CCC(CNc1ccc2nnnn2n1)N1CCCC1 (centres undefined)	none
Cc1ccc(/C=C/C(=O)c2ccc(C#N)cc2)s1	none
CCOc1ccc(NC(=O)Nc2ccc3nc(N4CCOCC4)cc(C)c3c2)cc1	none
Cn1nnnc1NCc1ccc(-c2cccc(Cl)c2)o1	none
CC(=O)NCc1ccc(-c2csc(Nc3ccc(F)cc3)n2)s1	none
O=C(NC1CC1)c1ccn2nccc2c1	none
COc1ccc(C(=O)Nc2ccc3c(c2)CN(Cc2ccc(F)cc2)C(=O)C(C)O3)c(OC)c1 (centres undefined)	KDM5B inh 32µM
Cc1ccc(N2CC(c3nc4ccccc4n3C)CC2=O)cc1 (centres undefined)	none
O=Cc1cccn1Cc1ccccn1	none
COCCN1CC2(CCCN(C(=O)c3ccc(C)n(C)c3=O)C2)CCC1=O (centres undefined)	none
O=c1cc(-c2ccncc2)oc2c(-c3ccccc3O)nccc12	none
COc1ccc(-c2ccc3ncc(Nc4ccccc4Cl)n3n2)cn1	none
COc1ccc(CNC(=O)c2noc(-c3ccc4c(c3)OCO4)n2)cc1	KDM5B inh 28µM
